# In the library only some 2.9% were active in any assay of this set; here they are far more common.
# IP6K1 inhibitor – Primary qHTS assay for small molecule inhibitors of Inositol hexaphosphate kinase 1 (IP6K1); Inositol hexakisphosphate kinase 1 (Homo sapiens), Q92551; 140,000 compounds, 0.81% hits; IP6K1 kinase, ADP-Glo luminescence, 2 h; hits give low values; activity change, % (series mostly up to about 58 µM); in the data active means activity change below about -25%; further: on the % scale 0 is the no-effect control and ±100 the full control effect
#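 ADP-Glo luminescence measures ADP made by human IP6K1 during a 2 h RT reaction with ATP/IP6 (mix at 1.3 mM/130 uM); top library doses 57.5 and 19.1 uM final.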
# HEK293 viab – GF-AFC viability counterscreen for inhibitors of alpha-synuclein gene (SNCA) expression | AID 1671193, 2021 | Potency, µM (series often up to 57.1 µM), without a hit: at the top dose activity change, negative = cytotoxicity, most hits filed as cytotoxic | HEK-293-SNCA-luc viability, GF-AFC fluorescence, 24 h | 150,000 compounds, 0.12% hits;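 further: potency means the concentration at half of the fitted maximal effect; 0% = DMSO-treated cells and -100% = medium-only wells without cells; nearly all actives have a fitted effect of over 30% in size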
#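 HEK-293-SNCA-luc cells (1500/well) plated 24 h, then exposed 24 h to a dilution series; GF-AFC added 30 min at 37C, fluorescence 405/540 nm; normalised to medium-only and DMSO wells, Hill fit.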
# KDM5B inhibitor – Primary screen for KDM5B Histone Demethylases FDH-coupled qHTS; 220,000 compounds, 2.6% hits; Potency, µM (titrated, usually from 57.7 µM), most hits filed as inhibitors; KDM5B demethylase, FDH-coupled NADH fluorescence (FDH is formaldehyde dehydrogenase); further: potency means the concentration at half of the fitted maximal effect; 0% is about no effect; nearly all actives have a fitted effect of over 70% in size
#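 Compound dilutions met 200 nM (final) KDM5BΔAP for 10 min at room temperature before substrate addition. The substrate mix held 12.5 µM H3K4me3 with cofactors 25 µM α-ketoglutarate and 50 µM Fe²⁺. NADH signal gain over 30 min defined activity.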
# SNCA expr inh – Primary qHTS assay for inhibitors of alpha-synuclein gene (SNCA) expression | HEK-293 SNCA-luciferase knock-in, luminescence, 24 h | Potency, µM (top dose mostly 57.2 µM), for inactives: top-dose activity change, negative = inhibition, actives largely listed as inhibitors | 140,000 compounds, 0.17% hits | AID 1671194, 2021;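 further: potency means the concentration at half of the fitted maximal effect; plate controls were DMSO cells for no effect and cell-free wells for full effect; nearly all actives have a fitted effect of over 45% in size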
# Active calls of the source: *; i = inactive; ? = inconclusive; . = no result given; [ ] = remark or other dose. Unless noted, the call rests on the fitted dose curve; in most records, active means well fitted curve in the direction sought with a large enough effect; inconclusive means small, poorly fitted or top-dose-only effect, or another doubt; inactive means no such curve, though single readings can be large; an effect the other way counts as inactive or inconclusive.
SMILES,IP6K1 inhibitor,HEK293 viab,KDM5B inhibitor,SNCA expr inh
Cc1c(Cl)c(=O)oc2cc(OP(=O)(OCCCl)OCCCl)ccc12,6,3%[23.9 µM],.,11%[25.6 µM]
Cc1nc(-c2ccccc2Br)cc([C@H]2CN3CC[C@H]2C[C@@H]3CNC(=O)CSCC(=O)O)n1,17,0%,25µM*,5%
CSCC(=O)N1C[C@@H]2C[C@H](C1)c1ccc(-c3ccccc3CN(C)C)c(=O)n1C2,10,-1%[87.6 µM],32µM*,-25%[87.6 µM]
CN1c2ncccc2CN(Cc2ccccn2)CC[C@H]1CO,-11,6%[87.6 µM],32µM*,-4%[87.6 µM]
COc1cc2c(cc1Oc1ccccc1)NC(=O)C21CCN(c2ncc(C(C)C)cn2)CC1,-11,2%,28µM*,-16%
COc1ccccc1NC(=O)N1C[C@@H]2C[C@H](C1)c1ccc(-c3ccccc3C)c(=O)n1C2,16,-15%[87.6 µM],?,11%[87.6 µM]
CCN1C[C@]2(COC(=O)c3ccccc3N3C(=O)C[C@H](C)C3=O)CC[C@H](OC)[C@@]34[C@@H]5C[C@H]6[C@H](OC)[C@@H]5[C@](O)(C[C@@H]6OC)[C@](O)([C@@H](OC)[C@H]23)[C@@H]14,-8,-2%,.,.
CC(=O)N1CCC2(CC1)CC(c1cccnc1)=NO2,-3,5%[87.6 µM],18µM*,-20%[87.6 µM]
Cc1nc(-c2cccs2)cc([C@H]2CN3CC[C@H]2C[C@@H]3CNC(=O)c2ccc(C(F)(F)F)cc2)n1,5,-7%,i,-31%
CN1CCN(C(=O)Cc2c[nH]c3ncc(-c4ccc(Cl)cc4)cc23)CC1,-10,3%[87.6 µM],32µM*,-15%[87.6 µM]
O=C(NCCN1CCC2(CC1)C(=O)NCN2c1cccc(F)c1)c1ccc(F)c(F)c1,-7,-19%,.,.
COc1ccc(-c2cc([C@H]3CN4CC[C@H]3C[C@@H]4CNC(=O)CSCC(=O)O)nc(C)n2)cc1OC,-3,-18%,32µM*,13%
Cc1nc(-c2ccco2)cc([C@H]2CN3CC[C@H]2C[C@@H]3CNC(=O)NC2CCCCC2)n1,-7,-15%[87.6 µM],32µM*,-5%[87.6 µM]
O=C(O)C1=NOC2CN(Cc3cccnc3)CC12 (stereo not drawn),2,-4%[87.6 µM],40µM*,13%[87.6 µM]
COc1cc2c(cc1OCc1ccccc1)NC(=O)C21CCN(c2ncccn2)CC1,-21,-8%[87.6 µM],?,-22%[87.6 µM]
COc1cc2c(cc1-c1cccnc1)NC(=O)C21CCN(C(C)=O)CC1,-14,0%[87.6 µM],i,?
Cc1cccc(-n2nnnc2C2(NC3CCCCC3)CCCCC2)c1,.,.,i,.
Cc1nc(-c2ccco2)cc([C@H]2CN3CC[C@H]2C[C@@H]3CNC(=O)c2cccs2)n1,17,-5%[87.6 µM],?,29%[87.6 µM]
CCCS(=O)(=O)Nc1ccc(=O)n2c1[C@@H]1C[C@@H](CN(S(=O)(=O)c3ccc(OC)cc3)C1)C2,8,0%,22µM*,2%
FC(F)(F)CN1C2CCC1CN(c1cnc3ccccc3c1)C2,4,-5%,100µM*,3%
CSCC(=O)N1C[C@@H]2C[C@H](C1)c1ccc(-c3cccc(C(F)(F)F)c3)c(=O)n1C2,9,-10%[87.6 µM],35µM*,-6%[87.6 µM]
CC(=O)O[C@@H]1[C@@H](O)[C@H]2O[C@@H]3C=C(C)[C@@H](O)C[C@]3(CO)[C@]1(C)[C@]21CO1,11,-49%,.,.
O=C(c1ccncc1)N1C[C@@H]2C[C@H](C1)c1ccc(-c3cccc(C(F)(F)F)c3)c(=O)n1C2,11,-10%,28µM*,1%
CNc1ccc(OC2CCNCC2)nc1,18,14%,28µM*,0%
O=C(c1cnccn1)N1C[C@@H]2C[C@H](C1)c1ccc(-c3cccc(C(F)(F)F)c3)c(=O)n1C2,24,0%,18µM*,-5%
SMILES,IP6K1 inhibitor,HEK293 viab,KDM5B inhibitor,SNCA expr inh
Cc1cccn2c(CC(=O)N3CCN(C)[C@@H]4CS(=O)(=O)C[C@@H]43)cnc12,9,0%,28µM*,30%
COc1cc2c(cc1Oc1ccccc1)NC(=O)C21CCN(c2cnccn2)CC1,-16,-10%[87.6 µM],32µM*,-30%[87.6 µM]
CC(C)(C)c1ccc(NC(=O)OC[C@H]2C[C@@H]3CCN2C[C@@H]3c2cc(C3CCCC3)nc(-c3ccncc3)n2)cc1,22,?,i,?
COc1ccc(N2CC3CCC(C2)N3CC(F)(F)F)cn1,-6,0%,56µM*,-9%
Cc1nc(-c2ccco2)cc([C@H]2CN3CC[C@H]2C[C@@H]3CNC2CCOCC2)n1,4,-11%[87.6 µM],22µM*,11%[87.6 µM]
Cc1nc(N2CCNCC2)c(C#N)c2c1CCCC2,.,.,i,.
CC(C)c1nccn1C(C)C(=O)N1CCC(C#N)(c2ccccc2)CC1 (stereo not drawn),0,0%,i,10%
CC(C)NC(=O)N1C[C@@H]2C[C@H](C1)c1ccc(-c3cccc(C(F)(F)F)c3)c(=O)n1C2,16,-1%[87.6 µM],i,?
COc1ccc2c(c1)C1(CCN(C(=O)c3cccc(N(C)C)c3)C1)C(=O)N2C (stereo not drawn),2,-16%,i,20%
COc1cc2c(cc1Oc1ccccc1)NC(=O)C21CCN(c2nc(C)cc(C)n2)CC1,-19,-19%[87.6 µM],?,?
COCCOc1ccc2c(n1)CCNC2,1,-11%[12.5 µM],i,20%
CN1CCC(N2C[C@@H]3C[C@H](C2)c2ccc(-c4ccc(OC(F)(F)F)cc4)c(=O)n2C3)CC1,-3,0%,?,-3%
CC[C@H]1C2CC3[C@@H]4N(C)c5ccccc5[C@]45C[C@@H]([C@H]2[C@H]5O)N3[C@H]1O,8,-3%,.,.
Cc1sc2c(c1C)C(c1ccc(F)cc1)=NCC(=O)N2CC(=O)Nc1ccc(F)cc1F,.,.,i,.
O=C1CO[C@H]2CN(Cc3ncc[nH]3)C[C@H]2N1Cc1cccnc1,-4,4%[87.6 µM],25µM*,-23%[87.6 µM]
CC(C)(O)C=CC(=O)[C@](C)(O)[C@H]1[C@H](O)C[C@]2(C)[C@@H]3CC=C4[C@@H](C=C(O)C(=O)C4(C)C)[C@]3(C)C(=O)C[C@@]12C,.,?,.,14µM*
COc1cccn(CC(=O)N2CCN(C)C3(CCNCC3)C2)c1=O,7,2%,13µM*,-12%
COc1cc2c(cc1Oc1ccccc1)NC(=O)C21CCN(Cc2ccccc2)CC1,-16,-20%[87.6 µM],i,?
CC(=O)Nc1ccc(S(=O)(=O)NC[C@H]2C[C@@H]3CCN2C[C@@H]3c2cc(-c3ccc(N(C)C)cc3)nc(C)n2)cc1,8,-12%,20µM*,-21%
C[C@]12CC[C@H]3[C@@H](CCC4=C/C(=N/OCC(=O)O)CC[C@@]43C)[C@@H]1CC[C@@H]2O,-4,7%,.,.
COc1cc2c(cc1OCc1ccccc1)NC(=O)C21CCN(c2ccccn2)CC1,-6,-7%[87.6 µM],25µM*,41%[87.6 µM]
